# Results from publication PMC7862700, “An all-to-all approach to the identification of sequence-specific readers for epigenetic DNA modifications on cytosine”.
# Tests used:
# Test in all cases: DAPPL (digital affinity profiling via proximity ligation, sequencing); 10 mM Tris-HCl pH 7.5, 50 mM NaCl, 1 mM DTT, 4% glycerol, room temperature, 30 min; GST-TFs on glutathione beads, 16-mer random dsDNA library, 0.1% formaldehyde crosslink after washing; high values mean tight binding
# HSF1 = HSF1 (Homo sapiens, UniProt Q00613 1-529); details: protein: recombinant; tags: N-terminal GST; chain copies: 3; dsDNA, one strand shown
# Summary of the method: (§1)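 Human transcription factors were made in yeast as GST fusions, captured on glutathione beads and barcoded with DNA. With a tag-only sample included, the pool was incubated with 200 nmole of a random double-stranded 16-mer DNA library in Tris/NaCl/DTT/glycerol buffer at room temperature for 30 min, then crosslinked with 0.1% formaldehyde after washing, ligated by proximity, amplified and sequenced. For binding signal, each hexamer's read frequency for a factor is divided by its frequency for the tag-only sample.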
# CRX = CRX (Homo sapiens, UniProt O43186 1-299); details: protein: recombinant; tags: N-terminal GST; dsDNA, one strand shown
# Summary of the method: as §1
# ETS2 = molecular target: T1, ETS2 (Homo sapiens, UniProt P15036 1-469); details: protein: recombinant; tags: N-terminal GST; dsDNA, one strand shown
# T1 sequence: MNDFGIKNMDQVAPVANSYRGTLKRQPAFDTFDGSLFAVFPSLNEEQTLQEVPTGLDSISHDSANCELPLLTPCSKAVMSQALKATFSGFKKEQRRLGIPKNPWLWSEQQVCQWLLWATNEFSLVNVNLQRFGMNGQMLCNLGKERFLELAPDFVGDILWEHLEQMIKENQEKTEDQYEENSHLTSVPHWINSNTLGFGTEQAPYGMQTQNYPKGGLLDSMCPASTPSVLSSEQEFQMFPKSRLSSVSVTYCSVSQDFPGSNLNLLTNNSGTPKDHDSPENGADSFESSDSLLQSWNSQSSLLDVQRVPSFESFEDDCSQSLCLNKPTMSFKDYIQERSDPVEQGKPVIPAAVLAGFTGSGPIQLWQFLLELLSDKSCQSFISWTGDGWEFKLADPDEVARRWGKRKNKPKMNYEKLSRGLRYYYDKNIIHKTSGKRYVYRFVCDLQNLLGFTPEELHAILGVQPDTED
# Summary of the method: as §1
# SPDEF = molecular target: T2, SPDEF (Homo sapiens, UniProt O95238 1-335); details: protein: recombinant; tags: N-terminal GST; dsDNA, one strand shown
# T2 sequence: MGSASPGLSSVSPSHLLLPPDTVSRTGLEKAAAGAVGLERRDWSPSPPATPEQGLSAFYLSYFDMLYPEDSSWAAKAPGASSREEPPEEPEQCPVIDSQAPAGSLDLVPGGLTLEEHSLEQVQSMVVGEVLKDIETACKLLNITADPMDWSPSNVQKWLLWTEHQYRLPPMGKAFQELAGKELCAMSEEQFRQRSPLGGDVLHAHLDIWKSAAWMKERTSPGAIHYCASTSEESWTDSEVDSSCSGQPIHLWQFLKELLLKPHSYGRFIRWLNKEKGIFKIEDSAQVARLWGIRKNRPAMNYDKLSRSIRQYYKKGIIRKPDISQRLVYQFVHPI
# Summary of the method: as §1
# ELF5 = molecular target: T3, ELF5 (Homo sapiens, UniProt Q9UKW6-2 1-255); details: protein: recombinant; tags: N-terminal GST; dsDNA, one strand shown
# T3 sequence: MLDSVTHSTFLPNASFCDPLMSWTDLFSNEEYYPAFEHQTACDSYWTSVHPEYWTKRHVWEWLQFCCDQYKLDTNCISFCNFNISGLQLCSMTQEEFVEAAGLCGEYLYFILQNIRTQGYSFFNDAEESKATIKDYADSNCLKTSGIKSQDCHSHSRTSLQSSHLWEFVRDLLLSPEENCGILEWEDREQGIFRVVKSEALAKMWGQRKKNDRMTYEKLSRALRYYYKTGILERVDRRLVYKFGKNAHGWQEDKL
# Summary of the method: as §1
# FEV = molecular target: T4, FEV (Homo sapiens, UniProt Q99581 1-238); details: protein: recombinant; tags: N-terminal GST; dsDNA, one strand shown
# T4 sequence: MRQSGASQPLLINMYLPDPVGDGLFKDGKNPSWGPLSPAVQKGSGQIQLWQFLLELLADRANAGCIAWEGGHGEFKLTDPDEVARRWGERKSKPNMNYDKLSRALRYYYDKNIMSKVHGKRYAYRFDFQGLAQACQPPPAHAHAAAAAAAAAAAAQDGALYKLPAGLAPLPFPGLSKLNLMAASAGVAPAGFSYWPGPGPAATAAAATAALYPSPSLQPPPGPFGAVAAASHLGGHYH
# Summary of the method: as §1
# Chain of CRX (O43186 whole entry): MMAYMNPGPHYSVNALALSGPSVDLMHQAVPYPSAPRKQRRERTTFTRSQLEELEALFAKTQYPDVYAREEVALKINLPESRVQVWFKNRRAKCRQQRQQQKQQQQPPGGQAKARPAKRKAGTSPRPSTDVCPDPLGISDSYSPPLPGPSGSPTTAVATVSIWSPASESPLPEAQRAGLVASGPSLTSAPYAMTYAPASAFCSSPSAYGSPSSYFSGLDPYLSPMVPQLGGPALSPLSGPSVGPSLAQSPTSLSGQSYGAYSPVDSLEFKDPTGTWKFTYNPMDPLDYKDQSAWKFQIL
# Chain of HSF1 (Q00613 whole entry, the tested form may be a part): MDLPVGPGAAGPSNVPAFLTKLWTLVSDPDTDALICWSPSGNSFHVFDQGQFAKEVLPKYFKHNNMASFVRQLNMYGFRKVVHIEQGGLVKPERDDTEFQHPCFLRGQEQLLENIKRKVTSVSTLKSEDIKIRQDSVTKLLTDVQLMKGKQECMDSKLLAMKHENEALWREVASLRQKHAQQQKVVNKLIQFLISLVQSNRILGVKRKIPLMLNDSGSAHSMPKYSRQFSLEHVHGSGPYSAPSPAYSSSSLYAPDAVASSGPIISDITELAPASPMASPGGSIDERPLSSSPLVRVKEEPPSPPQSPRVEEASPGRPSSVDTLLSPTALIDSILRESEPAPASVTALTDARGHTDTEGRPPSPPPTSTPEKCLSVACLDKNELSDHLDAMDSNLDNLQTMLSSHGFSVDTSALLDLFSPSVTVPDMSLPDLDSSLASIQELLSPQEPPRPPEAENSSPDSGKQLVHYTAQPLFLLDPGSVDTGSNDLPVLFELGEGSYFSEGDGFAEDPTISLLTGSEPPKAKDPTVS
sequence,measurement,setting,value
TCAGAT,binding signal,HSF1,"1.21 fold enrichment (6-mer frequency, TF over GST control)"
same,binding signal,CRX,"1.45 fold enrichment (6-mer frequency, TF over GST control)"
same,binding signal,ETS2,"1.02 fold enrichment (6-mer frequency, TF over GST control)"
same,binding signal,SPDEF,"1.07 fold enrichment (6-mer frequency, TF over GST control)"
same,binding signal,ELF5,"1 fold enrichment (6-mer frequency, TF over GST control)"
CGCTAA,binding signal,HSF1,"1.09 fold enrichment (6-mer frequency, TF over GST control)"
same,binding signal,CRX,"1.34 fold enrichment (6-mer frequency, TF over GST control)"
TAGGTA,binding signal,FEV,"1 fold enrichment (6-mer frequency, TF over GST control)"
same,binding signal,HSF1,"1.03 fold enrichment (6-mer frequency, TF over GST control)"
same,binding signal,CRX,"1.22 fold enrichment (6-mer frequency, TF over GST control)"
same,binding signal,ETS2,"1.03 fold enrichment (6-mer frequency, TF over GST control)"
same,binding signal,SPDEF,"1.02 fold enrichment (6-mer frequency, TF over GST control)"
GATGGG,binding signal,ETS2,"1 fold enrichment (6-mer frequency, TF over GST control)"
same,binding signal,SPDEF,"1.08 fold enrichment (6-mer frequency, TF over GST control)"
GCTGCA,binding signal,FEV,"1.01 fold enrichment (6-mer frequency, TF over GST control)"
same,binding signal,ETS2,"1.07 fold enrichment (6-mer frequency, TF over GST control)"
GTCACG,binding signal,SPDEF,"1.02 fold enrichment (6-mer frequency, TF over GST control)"
ACCCCT,binding signal,FEV,"1.08 fold enrichment (6-mer frequency, TF over GST control)"
same,binding signal,ETS2,"1.08 fold enrichment (6-mer frequency, TF over GST control)"
same,binding signal,SPDEF,"1.16 fold enrichment (6-mer frequency, TF over GST control)"
same,binding signal,ELF5,"1 fold enrichment (6-mer frequency, TF over GST control)"
AGAAAC,binding signal,HSF1,"1.78 fold enrichment (6-mer frequency, TF over GST control)"
ATTCGG,binding signal,HSF1,"1.11 fold enrichment (6-mer frequency, TF over GST control)"
TACAGC,binding signal,FEV,"1.01 fold enrichment (6-mer frequency, TF over GST control)"
same,binding signal,CRX,"1.07 fold enrichment (6-mer frequency, TF over GST control)"
same,binding signal,ETS2,"1.1 fold enrichment (6-mer frequency, TF over GST control)"
same,binding signal,ELF5,"1.07 fold enrichment (6-mer frequency, TF over GST control)"
ACAGCC,binding signal,FEV,"1.02 fold enrichment (6-mer frequency, TF over GST control)"
same,binding signal,ETS2,"1.03 fold enrichment (6-mer frequency, TF over GST control)"
same,binding signal,SPDEF,"1.02 fold enrichment (6-mer frequency, TF over GST control)"
same,binding signal,ELF5,"1.03 fold enrichment (6-mer frequency, TF over GST control)"
CGCAAC,binding signal,FEV,"1.07 fold enrichment (6-mer frequency, TF over GST control)"
same,binding signal,SPDEF,"1.03 fold enrichment (6-mer frequency, TF over GST control)"
same,binding signal,ELF5,"1.01 fold enrichment (6-mer frequency, TF over GST control)"
GCACCT,binding signal,FEV,"1.04 fold enrichment (6-mer frequency, TF over GST control)"
same,binding signal,SPDEF,"1.09 fold enrichment (6-mer frequency, TF over GST control)"
GATTAA,binding signal,FEV,"1.02 fold enrichment (6-mer frequency, TF over GST control)"
same,binding signal,HSF1,"2.83 fold enrichment (6-mer frequency, TF over GST control)"
same,binding signal,CRX,"4.96 fold enrichment (6-mer frequency, TF over GST control)"
same,binding signal,ETS2,"1.01 fold enrichment (6-mer frequency, TF over GST control)"
same,binding signal,SPDEF,"1.08 fold enrichment (6-mer frequency, TF over GST control)"
GATCCA,binding signal,FEV,"1.07 fold enrichment (6-mer frequency, TF over GST control)"
same,binding signal,HSF1,"1.21 fold enrichment (6-mer frequency, TF over GST control)"
same,binding signal,CRX,"1.23 fold enrichment (6-mer frequency, TF over GST control)"
same,binding signal,ETS2,"1.09 fold enrichment (6-mer frequency, TF over GST control)"
same,binding signal,SPDEF,"1.17 fold enrichment (6-mer frequency, TF over GST control)"
same,binding signal,ELF5,"1.03 fold enrichment (6-mer frequency, TF over GST control)"
ACCACG,binding signal,FEV,"1.05 fold enrichment (6-mer frequency, TF over GST control)"
same,binding signal,SPDEF,"1.06 fold enrichment (6-mer frequency, TF over GST control)"
same,binding signal,ELF5,"1.02 fold enrichment (6-mer frequency, TF over GST control)"
ATGGGG,binding signal,FEV,"1.05 fold enrichment (6-mer frequency, TF over GST control)"
same,binding signal,CRX,"1.03 fold enrichment (6-mer frequency, TF over GST control)"
same,binding signal,ELF5,"1.1 fold enrichment (6-mer frequency, TF over GST control)"
TCAGCT,binding signal,HSF1,"1.07 fold enrichment (6-mer frequency, TF over GST control)"
same,binding signal,CRX,"1.39 fold enrichment (6-mer frequency, TF over GST control)"
same,binding signal,ETS2,"1.14 fold enrichment (6-mer frequency, TF over GST control)"
AGCTGA,binding signal,CRX,"1.11 fold enrichment (6-mer frequency, TF over GST control)"
same,binding signal,ETS2,"1.04 fold enrichment (6-mer frequency, TF over GST control)"
GCCGCT,binding signal,FEV,"1.05 fold enrichment (6-mer frequency, TF over GST control)"
same,binding signal,CRX,"1.02 fold enrichment (6-mer frequency, TF over GST control)"
same,binding signal,ETS2,"1.09 fold enrichment (6-mer frequency, TF over GST control)"
same,binding signal,ELF5,"1.03 fold enrichment (6-mer frequency, TF over GST control)"
TGGTTG,binding signal,ETS2,"1.08 fold enrichment (6-mer frequency, TF over GST control)"
same,binding signal,ELF5,"1 fold enrichment (6-mer frequency, TF over GST control)"
CTCGGG,binding signal,HSF1,"1.04 fold enrichment (6-mer frequency, TF over GST control)"
TTGGAA,binding signal,HSF1,"1.32 fold enrichment (6-mer frequency, TF over GST control)"
same,binding signal,CRX,"1.07 fold enrichment (6-mer frequency, TF over GST control)"
TCTGGA,binding signal,FEV,"1.08 fold enrichment (6-mer frequency, TF over GST control)"
same,binding signal,HSF1,"3.75 fold enrichment (6-mer frequency, TF over GST control)"
same,binding signal,CRX,"1.72 fold enrichment (6-mer frequency, TF over GST control)"
